Data on one sequence can be found in publication PMC7862700, “An all-to-all approach to the identification of sequence-specific readers for epigenetic DNA modifications on cytosine”.

Common to all, as to experiment: DAPPL (digital affinity profiling via proximity ligation, sequencing); 10 mM Tris-HCl pH 7.5, 50 mM NaCl, 1 mM DTT, 4% glycerol, room temperature, 30 min; GST-TFs on glutathione beads, 16-mer random dsDNA library, 0.1% formaldehyde crosslink after washing; high values mean tight binding
One test deals with T1, FEV (Homo sapiens, UniProt Q99581 1-238).
T1 sequence: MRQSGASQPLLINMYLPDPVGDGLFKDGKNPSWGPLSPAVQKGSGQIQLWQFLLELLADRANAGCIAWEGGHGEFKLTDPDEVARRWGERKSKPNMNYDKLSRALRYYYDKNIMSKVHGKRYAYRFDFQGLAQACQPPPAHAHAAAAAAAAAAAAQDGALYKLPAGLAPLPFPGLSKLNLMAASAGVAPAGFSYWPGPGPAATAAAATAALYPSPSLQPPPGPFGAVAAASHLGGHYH
Particulars: protein: recombinant; tags: N-terminal GST; dsDNA, one strand shown. In a few lines:
(§1)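 Human transcription factors carrying a GST fusion were produced in yeast, bound to glutathione beads, tagged with DNA barcodes and pooled together with a tag-only sample. Each pool was held with 200 nmole of a random double-stranded 16-mer DNA library in Tris/NaCl/DTT/glycerol buffer for 30 min at room temperature, then washed, crosslinked in 0.1% formaldehyde, proximity-ligated with BsaI/T4 ligase (1 h, 37 °C), PCR-amplified and sequenced on an Illumina NextSeq500. Binding signal is the read frequency of each hexamer for a given factor divided by its frequency in the tag-only sample.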

A further test addresses ETV5 (Homo sapiens, UniProt P41161 1-510). The conditions noted are these: protein: recombinant; tags: N-terminal GST; dsDNA, one strand shown. In short, it runs like this:
as §1

The target in the next test is HSF1 (Homo sapiens, UniProt Q00613 1-529). Particulars: protein: recombinant; tags: N-terminal GST; chain copies: 3; dsDNA, one strand shown. In a few lines:
as §1

The next test concerns the target T2, SPIC (Homo sapiens, UniProt Q8N5J4 1-248).
T2 sequence: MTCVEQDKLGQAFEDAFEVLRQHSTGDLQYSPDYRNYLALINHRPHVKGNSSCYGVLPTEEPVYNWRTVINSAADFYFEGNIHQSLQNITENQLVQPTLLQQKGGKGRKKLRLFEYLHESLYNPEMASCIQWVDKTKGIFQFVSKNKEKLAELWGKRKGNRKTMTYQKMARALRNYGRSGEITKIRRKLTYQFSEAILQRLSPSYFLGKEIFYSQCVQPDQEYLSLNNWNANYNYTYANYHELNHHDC
Particulars: protein: recombinant; tags: N-terminal GST; dsDNA, one strand shown. In short, it runs like this:
as §1

The target in the next test is ELF4 (Homo sapiens, UniProt Q99607 1-663). The conditions noted are these: protein: recombinant; tags: N-terminal GST; dsDNA, one strand shown. In a few lines: as §1
The target of another test is T3, ELK4 (Homo sapiens, UniProt P28324-2 1-405).
T3 sequence: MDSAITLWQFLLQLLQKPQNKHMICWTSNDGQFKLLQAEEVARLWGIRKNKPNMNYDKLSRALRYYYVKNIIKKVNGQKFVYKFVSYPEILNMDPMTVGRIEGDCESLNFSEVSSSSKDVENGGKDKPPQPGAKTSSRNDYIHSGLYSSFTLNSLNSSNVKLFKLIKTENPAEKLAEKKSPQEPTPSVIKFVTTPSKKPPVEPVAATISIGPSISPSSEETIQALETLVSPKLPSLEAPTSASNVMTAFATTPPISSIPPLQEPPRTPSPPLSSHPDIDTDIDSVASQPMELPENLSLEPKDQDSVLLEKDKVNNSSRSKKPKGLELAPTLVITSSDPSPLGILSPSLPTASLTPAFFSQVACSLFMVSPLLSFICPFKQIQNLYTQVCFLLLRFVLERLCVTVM
Particulars: protein: recombinant; tags: N-terminal GST; dsDNA, one strand shown. In short, it runs like this:
as §1

The target of the next test is T4, ETV2 (Homo sapiens, UniProt O00321 1-342).
T4 sequence: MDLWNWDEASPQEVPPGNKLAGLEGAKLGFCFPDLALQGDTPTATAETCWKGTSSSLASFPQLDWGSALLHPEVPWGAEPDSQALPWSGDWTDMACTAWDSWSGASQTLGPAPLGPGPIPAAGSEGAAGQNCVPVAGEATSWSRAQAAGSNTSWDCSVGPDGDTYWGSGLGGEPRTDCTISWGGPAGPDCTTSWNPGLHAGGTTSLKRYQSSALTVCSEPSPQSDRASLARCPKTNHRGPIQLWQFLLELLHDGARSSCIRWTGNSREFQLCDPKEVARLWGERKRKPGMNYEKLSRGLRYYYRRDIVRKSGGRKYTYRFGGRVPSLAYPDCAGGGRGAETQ
Particulars: protein: recombinant; tags: N-terminal GST; dsDNA, one strand shown. In a few lines:
as §1

The target in another test is T5, ELF3 (Homo sapiens, UniProt P78545 1-371).
T5 sequence: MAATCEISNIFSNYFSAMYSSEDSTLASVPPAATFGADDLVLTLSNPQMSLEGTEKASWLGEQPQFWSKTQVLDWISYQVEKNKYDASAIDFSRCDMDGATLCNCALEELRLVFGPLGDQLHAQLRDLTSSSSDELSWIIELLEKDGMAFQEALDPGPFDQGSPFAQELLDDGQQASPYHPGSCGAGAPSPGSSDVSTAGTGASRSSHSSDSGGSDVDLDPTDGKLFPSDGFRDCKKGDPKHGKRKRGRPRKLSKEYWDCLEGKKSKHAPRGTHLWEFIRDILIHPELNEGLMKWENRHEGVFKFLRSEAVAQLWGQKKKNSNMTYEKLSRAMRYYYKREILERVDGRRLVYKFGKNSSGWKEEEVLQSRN
Particulars: protein: recombinant; tags: N-terminal GST; dsDNA, one strand shown. In short, it runs like this: as §1

The target of another test is CRX (Homo sapiens, UniProt O43186 1-299). Particulars: protein: recombinant; tags: N-terminal GST; dsDNA, one strand shown. In a few lines:
as §1

For the next test, the target named is ETV1 (Homo sapiens, UniProt P50549 1-477). The conditions noted are these: protein: recombinant; tags: N-terminal GST; dsDNA, one strand shown. In short, it runs like this: as §1
The next test deals with T6, ERF (Homo sapiens, UniProt P50548 1-548).
T6 sequence: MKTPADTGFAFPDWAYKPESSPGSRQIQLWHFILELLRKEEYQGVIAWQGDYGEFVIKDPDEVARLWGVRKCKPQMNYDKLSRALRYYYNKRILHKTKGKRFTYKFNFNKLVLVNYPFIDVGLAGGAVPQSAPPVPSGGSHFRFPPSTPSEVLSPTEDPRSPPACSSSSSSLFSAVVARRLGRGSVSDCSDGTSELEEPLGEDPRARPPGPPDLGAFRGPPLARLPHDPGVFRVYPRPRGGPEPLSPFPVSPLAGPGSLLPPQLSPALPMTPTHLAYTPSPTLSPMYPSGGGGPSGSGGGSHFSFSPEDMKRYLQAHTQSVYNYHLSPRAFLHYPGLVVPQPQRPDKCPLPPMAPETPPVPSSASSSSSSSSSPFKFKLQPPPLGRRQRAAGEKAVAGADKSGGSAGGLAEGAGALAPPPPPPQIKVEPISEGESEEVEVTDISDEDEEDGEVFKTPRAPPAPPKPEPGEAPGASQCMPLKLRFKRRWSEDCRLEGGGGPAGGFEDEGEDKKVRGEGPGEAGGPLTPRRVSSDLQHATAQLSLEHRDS
Particulars: protein: recombinant; tags: N-terminal GST; dsDNA, one strand shown. In a few lines: as §1

In a further test the target is T7, ETV3L (Homo sapiens, UniProt Q6ZN32 1-361).
T7 sequence: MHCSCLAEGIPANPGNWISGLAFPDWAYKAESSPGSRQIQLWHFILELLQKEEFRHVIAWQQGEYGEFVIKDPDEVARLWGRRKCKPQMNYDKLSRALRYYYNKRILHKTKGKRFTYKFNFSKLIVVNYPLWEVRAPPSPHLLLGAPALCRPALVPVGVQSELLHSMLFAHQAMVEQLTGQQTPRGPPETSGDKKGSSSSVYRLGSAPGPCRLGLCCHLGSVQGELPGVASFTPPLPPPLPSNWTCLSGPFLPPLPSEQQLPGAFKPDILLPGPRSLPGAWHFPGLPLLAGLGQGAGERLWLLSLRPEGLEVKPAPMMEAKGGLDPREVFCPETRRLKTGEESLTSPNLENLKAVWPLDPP
Particulars: protein: recombinant; tags: N-terminal GST; dsDNA, one strand shown. In a few lines: as §1

A further test has as its target T8, ETS2 (Homo sapiens, UniProt P15036 1-469).
T8 sequence: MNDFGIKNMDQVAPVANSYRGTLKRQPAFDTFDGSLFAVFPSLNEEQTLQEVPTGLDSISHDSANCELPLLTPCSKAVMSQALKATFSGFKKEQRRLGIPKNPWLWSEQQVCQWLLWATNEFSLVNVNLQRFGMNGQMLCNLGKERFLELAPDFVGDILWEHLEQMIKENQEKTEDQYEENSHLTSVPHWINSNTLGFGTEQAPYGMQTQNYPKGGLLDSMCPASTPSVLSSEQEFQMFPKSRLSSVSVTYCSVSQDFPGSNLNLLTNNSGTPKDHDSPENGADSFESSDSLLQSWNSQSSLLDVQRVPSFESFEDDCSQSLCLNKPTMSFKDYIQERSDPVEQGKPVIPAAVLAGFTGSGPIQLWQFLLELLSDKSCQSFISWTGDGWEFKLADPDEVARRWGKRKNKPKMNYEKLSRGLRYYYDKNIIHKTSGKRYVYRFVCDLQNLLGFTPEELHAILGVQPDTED
Particulars: protein: recombinant; tags: N-terminal GST; dsDNA, one strand shown. In a few lines:
as §1

Another test has as its target T9, SPDEF (Homo sapiens, UniProt O95238 1-335).
T9 sequence: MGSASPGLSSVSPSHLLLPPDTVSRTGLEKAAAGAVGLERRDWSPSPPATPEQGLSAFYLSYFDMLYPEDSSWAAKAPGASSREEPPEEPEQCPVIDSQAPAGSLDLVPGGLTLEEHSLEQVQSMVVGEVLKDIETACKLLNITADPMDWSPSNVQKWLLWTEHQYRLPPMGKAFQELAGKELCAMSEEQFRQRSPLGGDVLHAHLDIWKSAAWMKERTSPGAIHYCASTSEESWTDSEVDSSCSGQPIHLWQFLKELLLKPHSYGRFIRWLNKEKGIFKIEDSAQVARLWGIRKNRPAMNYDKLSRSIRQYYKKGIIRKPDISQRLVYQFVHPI
The conditions noted are these: protein: recombinant; tags: N-terminal GST; dsDNA, one strand shown. In a few lines: as §1

Another test addresses T10, ETV7 (Homo sapiens, UniProt Q9Y603 1-341).
T10 sequence: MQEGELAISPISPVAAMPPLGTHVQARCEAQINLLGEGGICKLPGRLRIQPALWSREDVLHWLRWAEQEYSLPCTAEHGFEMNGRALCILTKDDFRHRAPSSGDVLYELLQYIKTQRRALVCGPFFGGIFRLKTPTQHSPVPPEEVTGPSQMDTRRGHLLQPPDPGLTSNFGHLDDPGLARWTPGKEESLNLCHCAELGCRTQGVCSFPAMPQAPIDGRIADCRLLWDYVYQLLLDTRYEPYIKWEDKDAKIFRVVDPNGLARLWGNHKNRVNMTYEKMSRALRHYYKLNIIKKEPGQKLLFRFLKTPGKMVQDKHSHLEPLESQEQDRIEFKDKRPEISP
The conditions noted are these: protein: recombinant; tags: N-terminal GST; dsDNA, one strand shown. In a few lines:
as §1

A further test addresses T11, ELF5 (Homo sapiens, UniProt Q9UKW6-2 1-255).
T11 sequence: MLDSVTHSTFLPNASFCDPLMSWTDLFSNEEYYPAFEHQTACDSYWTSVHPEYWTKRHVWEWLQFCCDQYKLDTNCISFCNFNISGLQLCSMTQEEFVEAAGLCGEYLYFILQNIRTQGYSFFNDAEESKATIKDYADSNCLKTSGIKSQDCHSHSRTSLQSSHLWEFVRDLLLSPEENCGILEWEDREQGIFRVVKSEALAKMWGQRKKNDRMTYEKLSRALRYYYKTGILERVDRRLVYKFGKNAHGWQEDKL
Particulars: protein: recombinant; tags: N-terminal GST; dsDNA, one strand shown. In short, it runs like this: as §1

The next test concerns the target T12, ETV3 (Homo sapiens, UniProt P41162-2 1-143).
T12 sequence: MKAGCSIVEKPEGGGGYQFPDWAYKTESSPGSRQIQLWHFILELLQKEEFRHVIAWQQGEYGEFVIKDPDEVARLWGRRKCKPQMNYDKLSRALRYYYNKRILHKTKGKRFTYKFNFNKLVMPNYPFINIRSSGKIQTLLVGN
Particulars: protein: recombinant; tags: N-terminal GST; dsDNA, one strand shown. In a few lines: as §1

A further test deals with ETV6 (Homo sapiens, UniProt P41212 1-452). The conditions noted are these: protein: recombinant; tags: N-terminal GST; dsDNA, one strand shown. In a few lines:
as §1

ETV1, sequence (P50549 whole entry): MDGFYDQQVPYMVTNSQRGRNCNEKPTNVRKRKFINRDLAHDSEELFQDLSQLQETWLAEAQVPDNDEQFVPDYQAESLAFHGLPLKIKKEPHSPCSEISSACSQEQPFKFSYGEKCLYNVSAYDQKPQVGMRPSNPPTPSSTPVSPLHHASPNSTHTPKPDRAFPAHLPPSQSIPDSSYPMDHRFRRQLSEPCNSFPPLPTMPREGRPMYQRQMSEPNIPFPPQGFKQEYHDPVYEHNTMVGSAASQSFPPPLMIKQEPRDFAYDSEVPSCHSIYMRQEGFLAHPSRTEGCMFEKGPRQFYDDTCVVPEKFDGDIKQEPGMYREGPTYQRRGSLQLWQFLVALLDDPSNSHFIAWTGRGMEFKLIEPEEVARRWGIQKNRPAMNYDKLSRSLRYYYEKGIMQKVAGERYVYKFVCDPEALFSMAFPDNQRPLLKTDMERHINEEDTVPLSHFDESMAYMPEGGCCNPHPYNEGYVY
ELF4, sequence (Q99607 whole entry): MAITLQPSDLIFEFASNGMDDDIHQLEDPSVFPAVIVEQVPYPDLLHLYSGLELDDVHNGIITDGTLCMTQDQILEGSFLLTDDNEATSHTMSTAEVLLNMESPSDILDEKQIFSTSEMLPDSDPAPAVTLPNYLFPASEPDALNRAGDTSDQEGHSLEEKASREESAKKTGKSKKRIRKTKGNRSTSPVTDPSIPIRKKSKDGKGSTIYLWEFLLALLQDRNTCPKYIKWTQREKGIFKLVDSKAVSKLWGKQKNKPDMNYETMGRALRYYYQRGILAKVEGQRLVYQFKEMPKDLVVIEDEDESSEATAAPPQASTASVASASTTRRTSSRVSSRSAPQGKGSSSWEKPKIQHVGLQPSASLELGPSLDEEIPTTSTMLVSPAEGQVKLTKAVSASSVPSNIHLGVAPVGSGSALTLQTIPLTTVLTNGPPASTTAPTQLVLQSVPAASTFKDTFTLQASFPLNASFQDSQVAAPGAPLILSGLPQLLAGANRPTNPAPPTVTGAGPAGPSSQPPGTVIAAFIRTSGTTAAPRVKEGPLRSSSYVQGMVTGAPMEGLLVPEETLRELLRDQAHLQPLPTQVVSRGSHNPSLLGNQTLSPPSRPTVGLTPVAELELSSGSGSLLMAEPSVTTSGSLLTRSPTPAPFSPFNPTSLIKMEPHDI
CRX, sequence (O43186 whole entry): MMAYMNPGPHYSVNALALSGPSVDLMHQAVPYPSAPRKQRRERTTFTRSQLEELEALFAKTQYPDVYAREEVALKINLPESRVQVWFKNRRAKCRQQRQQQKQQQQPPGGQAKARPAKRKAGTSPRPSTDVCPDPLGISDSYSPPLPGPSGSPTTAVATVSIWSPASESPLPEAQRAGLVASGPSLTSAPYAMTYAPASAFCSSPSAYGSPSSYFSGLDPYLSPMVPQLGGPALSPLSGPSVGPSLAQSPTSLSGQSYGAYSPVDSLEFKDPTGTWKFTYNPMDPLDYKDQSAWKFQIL
ETV5, sequence (P41161 whole entry): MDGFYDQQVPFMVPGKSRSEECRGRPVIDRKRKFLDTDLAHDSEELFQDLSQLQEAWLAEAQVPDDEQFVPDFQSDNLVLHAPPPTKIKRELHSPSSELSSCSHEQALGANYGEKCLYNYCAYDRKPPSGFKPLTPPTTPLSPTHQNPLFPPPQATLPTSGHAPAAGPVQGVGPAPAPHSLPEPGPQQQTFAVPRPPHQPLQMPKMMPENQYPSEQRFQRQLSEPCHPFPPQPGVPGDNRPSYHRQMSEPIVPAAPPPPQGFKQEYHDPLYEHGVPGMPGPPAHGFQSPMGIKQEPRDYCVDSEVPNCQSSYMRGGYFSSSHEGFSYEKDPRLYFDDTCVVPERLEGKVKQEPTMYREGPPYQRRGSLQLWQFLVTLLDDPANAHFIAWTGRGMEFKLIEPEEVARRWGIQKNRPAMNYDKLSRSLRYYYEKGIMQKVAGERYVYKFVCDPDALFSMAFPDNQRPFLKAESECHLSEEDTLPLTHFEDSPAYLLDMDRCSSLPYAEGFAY
HSF1, sequence (Q00613 whole entry): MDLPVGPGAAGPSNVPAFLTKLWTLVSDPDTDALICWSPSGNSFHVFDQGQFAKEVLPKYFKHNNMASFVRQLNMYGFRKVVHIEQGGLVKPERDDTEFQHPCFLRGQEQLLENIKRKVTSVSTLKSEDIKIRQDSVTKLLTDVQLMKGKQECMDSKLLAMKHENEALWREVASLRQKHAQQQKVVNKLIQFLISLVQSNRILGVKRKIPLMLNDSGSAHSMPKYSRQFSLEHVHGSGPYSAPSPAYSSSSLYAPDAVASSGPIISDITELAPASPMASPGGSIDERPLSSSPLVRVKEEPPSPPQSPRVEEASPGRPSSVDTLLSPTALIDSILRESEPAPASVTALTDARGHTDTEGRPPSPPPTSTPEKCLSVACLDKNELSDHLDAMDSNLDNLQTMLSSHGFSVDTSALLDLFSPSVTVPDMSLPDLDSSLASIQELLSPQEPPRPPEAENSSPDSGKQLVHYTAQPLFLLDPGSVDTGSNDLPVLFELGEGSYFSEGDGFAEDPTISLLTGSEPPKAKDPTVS
ETV6, sequence (P41212 whole entry): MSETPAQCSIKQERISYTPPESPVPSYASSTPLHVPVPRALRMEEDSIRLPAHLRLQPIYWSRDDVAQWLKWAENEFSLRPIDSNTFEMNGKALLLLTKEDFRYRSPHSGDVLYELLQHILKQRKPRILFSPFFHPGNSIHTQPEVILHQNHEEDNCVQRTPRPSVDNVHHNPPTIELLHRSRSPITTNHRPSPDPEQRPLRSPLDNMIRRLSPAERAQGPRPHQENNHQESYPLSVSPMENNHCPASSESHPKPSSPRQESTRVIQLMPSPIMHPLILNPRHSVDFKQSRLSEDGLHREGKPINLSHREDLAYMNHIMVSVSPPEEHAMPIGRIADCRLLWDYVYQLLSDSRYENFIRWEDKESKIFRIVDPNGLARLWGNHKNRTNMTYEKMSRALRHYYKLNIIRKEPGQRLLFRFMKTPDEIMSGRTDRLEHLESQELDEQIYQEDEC

As for AAGAAA, the binding signal with FEV was 1.15 fold enrichment (6-mer frequency, TF over GST control); in the test with ETV5, 1.19 fold enrichment (6-mer frequency, TF over GST control); with HSF1 it was 1.75 fold enrichment (6-mer frequency, TF over GST control); with SPIC it was 1.19 fold enrichment (6-mer frequency, TF over GST control); in the test with ELF4, 1.19 fold enrichment (6-mer frequency, TF over GST control); in the test with ELK4, 1.18 fold enrichment (6-mer frequency, TF over GST control). For the same sequence, the binding signal with ETV2 is 1.18 fold enrichment (6-mer frequency, TF over GST control); with ELF3, 1.23 fold enrichment (6-mer frequency, TF over GST control); in the test with CRX, 1.29 fold enrichment (6-mer frequency, TF over GST control); with ETV1, 1.2 fold enrichment (6-mer frequency, TF over GST control); with ERF, 1.24 fold enrichment (6-mer frequency, TF over GST control); with ETV3L it was 1.26 fold enrichment (6-mer frequency, TF over GST control). Besides, the binding signal with ETS2 was 1.24 fold enrichment (6-mer frequency, TF over GST control); with SPDEF, 1.09 fold enrichment (6-mer frequency, TF over GST control); in the test with ETV7, 1.26 fold enrichment (6-mer frequency, TF over GST control); with ELF5 it was 1.2 fold enrichment (6-mer frequency, TF over GST control); with ETV3, 1.16 fold enrichment (6-mer frequency, TF over GST control); in the test with ETV6 it was 1.22 fold enrichment (6-mer frequency, TF over GST control).
